From PubChem BioAssay (Tox21)
Results filed as inconclusive are left out. Calls of active or inactive are those of the source. Unless noted, the call rests on the fitted dose curve; in most records, active means well fitted curve in the direction sought with a large enough effect in the repeat runs; inconclusive means weak or mixed curves; inactive means no such curve, though single readings can be large; an effect the other way counts as inactive or inconclusive.

Legend:
[1] = qHTS assay to identify small molecule antagonists of the vitamin D receptor (VDR) signaling pathway - cell viability counter screen (AID 743225); further: nearly all actives have a fitted effect of over 50% in size; further: potency means the concentration at half of the fitted maximal effect
Summary of the method: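 Cytotoxicity counter screen read by CellTiter-Glo luminescence (30 min, room temperature) in the same wells as the VDR-bla antagonist readout. HEK 293T VDR-UAS-bla cells had 16 h at 37C with compound and 3 nM (final) 1-alpha,25-dihydroxyvitamin D3, then 2 h with FRET substrate.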

[2] = qHTS assay to identify small molecule agonists of the NFkB signaling pathway (AID 1159509; active means well fitted curve in the direction sought with a large enough effect in the signal ratio in the repeat runs, not every such curve was filed as active; the % refers to the signal ratio; further: series mostly up to about 61 µM)
Summary of the method: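 Readout: FRET fluorescence, 405 nm excitation, 460/530 nm emission; beta-lactamase expression disrupts FRET. Cells: ME-180 stably carrying NF-kB-driven bla reporter. Compound exposure 5 hr, 37 C, 5% CO2.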

[3] = qHTS assay to identify small molecule agonists of the endoplasmic reticulum stress response signaling pathway - cell viability counter screen (AID 1159517; calls by dose curve; further: nearly all actives have a fitted effect of over 50% in size; further: potency means the concentration at half of the fitted maximal effect)
Summary of the method: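 Steps: seed 1,500 ESRE-bla HeLa cells per well; incubate overnight at 37 C, 5% CO2; add compounds in DMSO for 5 hr; run FRET substrate 2 hr RT; add CellTiter-Glo, wait 30 min, read luminescence.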

[4] = qHTS assay to identify small molecule antagonists of the retinoid-related orphan receptor gamma (ROR-gamma) signaling pathway - cell viability counter screen (AID 1159520); further: nearly all actives have a fitted effect of over 50% in size; further: potency means the concentration at half of the fitted maximal effect
Summary of the method: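 Tet-on ROR gamma CHO cells were given compounds for 2 hr, then doxycycline hyclate at 1 uM final, and incubated 16 hr at 37 C. Viability was measured as ATP content by CellTiter-Glo luminescence.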

[5] = biological target: Nuclear receptor ROR-gamma (Homo sapiens) (UniProt P51449); assay: qHTS assay to identify small molecule antagonists of the retinoid-related orphan receptor gamma (ROR-gamma) signaling pathway (AID 1159521; further: nearly all actives have a fitted effect of over 50% in size; further: potency means the concentration at half of the fitted maximal effect)
Summary of the method: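 Antagonist read-out: drop in luminescence (ONE-Glo) from an RORE-LUC reporter in CHO cells with doxycycline-inducible ROR-gamma; 2 hr compound pretreatment, 1 uM doxycycline, 16 hr incubation at 37 C.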

[6] = qHTS assay to identify small molecule agonists of the AP-1 signaling pathway - cell viability counter screen (AID 1159525; calls by dose curve; further: nearly all actives have a fitted effect of over 55% in size)
Summary of the method: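 Same-well cytotoxicity counter screen of the Tox21 10K library in ME-180 cells. The readout is ATP-dependent luminescence after 5 h compound treatment. Data are normalised to DMSO and tetra n-octyl ammonium bromide controls.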

[7] = qHTS assay to identify small molecule agonists of the AP-1 signaling pathway (AID 1159526; calls by dose curve)
[8] = qHTS assay to identify small molecule agonists of the RXR signaling pathway - cell viability counter screen (AID 1159529)
Summary of the method: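 CellTiter-Glo luminescence gave viability in the wells also read for beta-lactamase. Cells (RXR-alpha-UAS-bla HEK 293T, 2% charcoal-stripped FBS medium) had 5 hr plating, then 16 hr compound exposure at 37 C; tetraoctyl ammonium bromide served as positive control.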

[9] = qHTS assay to identify small molecule antagonists of the retinoid acid receptor (RAR) signaling pathway - cell viability counter screen (AID 1159551); further: nearly all actives have a fitted effect of over 35% in size; further: potency means the concentration at half of the fitted maximal effect
Summary of the method: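 C3RL4 RARE-luciferase line; cpds + retinol 1 uM final, 6 h, 37 C/5% CO2; CellTiter-Glo ATP luminescence, 30 min RT.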

[10] = biological target: Retinoic acid receptor RXR-alpha (Homo sapiens) (UniProt P19793); assay: qHTS assay to identify small molecule agonists of the RXR signaling pathway (AID 1159527; calls by dose curve; further: nearly all actives have a fitted effect of over 35% in size; further: potency means the concentration at half of the fitted maximal effect)
Summary of the method: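 Agonist-mode beta-lactamase reporter assay: HEK 293T RXR-alpha-UAS-bla cells treated 16 hr at 37 C with compounds, 9-cis retinoic acid as positive control. LiveBLAzer FRET substrate, 405 nm excitation, 460/530 nm emission.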

[11] = qHTS assay to identify small molecule agonists of the retinoic acid receptor (RAR) signaling pathway (AID 1159553); further: potency means the concentration at half of the fitted maximal effect
Summary of the method: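 RARE-luc C3RL4 cells; overnight attachment 37 C/5% CO2; compound (DMSO) 6 hr; luciferase reagent, 30 min RT; luminescence read-out.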

[12] = qHTS assay to identify small molecule antagonists of the estrogen related receptor (ERR) signaling pathway - cell viability counter screen (AID 1224818); further: series mostly up to about 46 µM
Summary of the method: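 Fluorescence from CellTiter-Fluor, read 30 min after reagent addition at 37 C, measured viability of ERR cells exposed to compounds for 17.5 h. Cells had settled 6 h before dosing.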

[13] = qHTS assay to identify small molecule antagonists of the estrogen related receptor (ERR) signaling pathway (AID 1224819)
Summary of the method: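 Luminescence readout (One-Glo, 30 min, RT) of ERR cell line after 18 h compound exposure at 37 C; cells seeded 2,000/well, pre-incubated 6 h, compounds pinned from DMSO stocks.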

[14] = test system: estrogen-related receptor alpha (ERRalpha) with PGC-1alpha coactivator, human; assay: qHTS assay to identify small molecule antagonists of the estrogen related receptor signaling pathway with the pleiotropic PPARgamma coactivator (PGC) (AID 1224821; calls by dose curve)
Summary of the method: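 PGC/ERR reporter cells; 6 h pre-incubation 37 C/5% CO2; pin-tool compound in DMSO, 18 h 37 C; One-Glo added, 30 min RT; luminescence read. qHTS antagonist mode.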

[15] = qHTS assay to identify small molecule antagonists of the estrogen related receptor signaling pathway with the pleiotropic PPARgamma coactivator (PGC) cell viability counter screen (AID 1224822; further: series mostly up to about 46 µM)
Summary of the method: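 Fluorescence read-out of CellTiter-Fluor after 30 min at 37 C; PGC/ERR cells, 2,000 per well, had been exposed to DMSO-dissolved compounds for 17.5 h following a 6 h pre-incubation.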

[16] = qHTS assay to identify small molecule agonists of the estrogen related receptor signaling pathway with the pleiotropic PPARgamma coactivator (PGC) (AID 1224823)
Summary of the method: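 Luminescence readout (One-Glo, 30 min RT) from PGC/ERR cell line treated 18 h at 37 C with pin-tool-delivered DMSO compound solutions; cells plated 6 h before dosing. Quantitative HTS format.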

[17] = qHTS assay to identify small molecule antagonists of the retinoic acid receptor (RAR) signaling pathway (AID 1159552; further: nearly all actives have a fitted effect of over 50% in size; further: potency means the concentration at half of the fitted maximal effect)
Summary of the method: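 Luminescent RARE reporter read-out in C3RL4 cells: 6 hr co-treatment at 37 C of test compounds with retinol at 1 uM final. Cells plated overnight beforehand; luciferase reagent incubated 30 min at room temperature before reading.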

[18] = qHTS assay to identify small molecule agonists of the endoplasmic reticulum stress response signaling pathway (AID 1159516; active means well fitted activation curve with a large enough effect in the signal ratio in the repeat runs, not every such curve was filed as active; the % refers to the signal ratio)
Summary of the method: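 HeLa ESRE-bla reporter line; cpd 5 h, 37 C/5% CO2; LiveBLAzer B/G FRET substrate 2 h RT; ex 405, em 460/530 nm.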

[19] = qHTS assay to identify small molecule agonists of the NFkB signaling pathway - cell viability counter screen (AID 1159515; calls by dose curve; further: series mostly up to about 61 µM; nearly all actives have a fitted effect of over 55% in size)
Summary of the method: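 ME-180 NFkB-bla cells, 2,000/well; overnight attach; compound 5 hr, 37 C/5% CO2; LiveBLAzer substrate 1.5 hr RT; then CellTiter-Glo in same wells, 30 min RT, luminescence read.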

Measured: Potency

Sequence of Retinoic acid receptor RXR-alpha (Homo sapiens) (P19793 whole entry, looked up): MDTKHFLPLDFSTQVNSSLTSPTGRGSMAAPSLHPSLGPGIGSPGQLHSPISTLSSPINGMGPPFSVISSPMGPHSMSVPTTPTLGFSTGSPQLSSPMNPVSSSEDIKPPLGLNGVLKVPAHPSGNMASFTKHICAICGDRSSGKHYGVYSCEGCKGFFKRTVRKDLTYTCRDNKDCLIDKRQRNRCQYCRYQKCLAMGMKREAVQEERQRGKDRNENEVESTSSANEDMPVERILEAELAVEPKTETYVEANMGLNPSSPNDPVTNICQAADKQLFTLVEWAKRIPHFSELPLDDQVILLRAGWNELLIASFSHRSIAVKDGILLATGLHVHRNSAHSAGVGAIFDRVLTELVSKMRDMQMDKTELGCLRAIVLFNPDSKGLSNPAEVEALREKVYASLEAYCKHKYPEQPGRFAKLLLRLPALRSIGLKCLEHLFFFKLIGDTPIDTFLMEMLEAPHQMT

CCOc1ccc(C(C)(C)COCc2cccc(Oc3ccccc3)c2)cc1
inactive: [1] | [2] | [3] | [4] | [5] | [6] | [7] | [8] | [9]

C=CC(=O)NCNC(=O)C=C
active: [10] 4.35 µM
not listed: [1] | [4] | [5] | [8] | [17] | [18] | [19]
inactive: all other assays above

O=NN1CCNCC1
inactive: [2] | [3] | [4] | [6] | [7] | [10] | [8] | [9] | [17] | [11]

O=S1(=O)OC(c2cc(Br)c(O)c(Br)c2)(c2cc(Br)c(O)c(Br)c2)c2ccccc21
inactive: [2] | [6] | [7]
active: [4] 7.91 µM | [5] 5.6 µM | [9] 19.9 µM | [17] 25 µM

O=C(C(Cl)(Cl)Cl)C(Cl)(Cl)Cl
not listed: [4] | [12] | [13] | [14] | [15] | [16] | [18] | [19]
inactive: all other assays above

O=C(Nc1ccccc1)Nc1cnns1
inactive: [2] | [18] | [5] | [6] | [7] | [9] | [17] | [11]

CCCN(CC1CC1)c1c([N+](=O)[O-])cc(C(F)(F)F)cc1[N+](=O)[O-]
inactive: [2] | [3] | [5] | [6] | [7] | [9] | [11]

CCOC(=O)COc1cc(-c2nn(C)c(OC(F)F)c2Cl)c(F)cc1Cl
inactive: [2] | [3] | [4] | [5] | [6] | [7] | [8] | [9] | [17] | [11]

O=[N+]([O-])c1cc(C(F)(F)F)cc([N+](=O)[O-])c1Cl
inactive: [1] | [3] | [4] | [5] | [6] | [7] | [10] | [9] | [17] | [11]

CCOP(=S)(OCC)SCn1nnc2ccccc2c1=O
active: [1] 49 µM
inactive: [18] | [3] | [6] | [7] | [8] | [9] | [17] | [11]

COP(=S)(Oc1cc(Cl)c(Br)cc1Cl)c1ccccc1 (stereo unspecified)
inactive: [1] | [19] | [18] | [6] | [9] | [11]

O=C(CBr)Nc1ccc(Cl)cc1C(=O)c1ccccc1F
active: [3] 23.9 µM
inactive: [4] | [5] | [6] | [8] | [9]

C=CCN1CC[C@]23c4c5ccc(O)c4O[C@H]2C(=O)CC[C@@]3(O)[C@H]1C5
not listed: [2] | [3] | [4] | [12] | [13] | [14] | [15] | [16]
inactive: all other assays above

CC(=O)C(C)(C)C
inactive: [1] | [19] | [4] | [6] | [7] | [8] | [9] | [17] | [11]

BrCC(Br)C1CCC(Br)C(Br)C1 (stereo unspecified)
inactive: [1] | [19] | [4] | [6] | [8] | [9] | [11]

Cc1ccc(-c2c(Cl)nc(C#N)n2S(=O)(=O)N(C)C)cc1
active: [5] 21.7 µM | [11] 68.5 µM
inactive: [18] | [3] | [6] | [9] | [17]

CCN(C)N=O
inactive: [19] | [18] | [4] | [6] | [10] | [8] | [9] | [17] | [11]

COC(=O)C(C)N(C(=O)Cc1ccccc1)c1c(C)cccc1C (stereo unspecified)
inactive: [1] | [18] | [3] | [4] | [6] | [7] | [9] | [17]

CC1(C)[C@H](C=C(Cl)Cl)[C@@H]1C(=O)O[C@@H](C#N)c1cccc(Oc2ccccc2)c1
inactive: [19] | [3] | [4] | [6] | [10] | [9] | [17] | [11]
active: [5] 54.5 µM

C=C(C#N)CCC#N
not listed: [1] | [2] | [12] | [13] | [14] | [15] | [16] | [19]
inactive: all other assays above

CCC(COC(=O)c1cc(OC)c(OC)c(OC)c1)(c1ccccc1)N(C)C (stereo unspecified)
inactive: [18] | [3] | [4] | [5] | [6] | [10]

C=CC(=O)OCC(C)O (stereo unspecified)
inactive: [1] | [18] | [3] | [5] | [6] | [7] | [10] | [8] | [17] | [11]

CCC(C)(NC(=O)c1cc(Cl)c(C)c(Cl)c1)C(=O)CCl (stereo unspecified)
active: [4] 21.8 µM | [5] 6.15 µM | [17] 4.89 µM
inactive: [19]
